Source: PubChem
TLR4 MyD88 comp – inhibitors of human TLR4-MyD88 binding; O00206+Q99836; HeLa CL3-4 TLR4/MyD88 BLA complementation, FRET ratio; inhibition, % at 8.4 µM; actives 0.18% (n = 200,000); in the data active = inhibition above about 25%;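 also: 0% = vehicle and 100% = reference inhibitor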
TLR9-MyD88 inh – inhibitors of human TLR9-MyD88 binding | inhibition, % at 4.98 µM | AID 504734 | CHO BLA complementation TLR9-MyD88, CCF4 FRET ratio | Q9NR96+Q99836 | actives 0.21% (n = 340,000);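 active = inhibition above the mean over all tested compounds plus 3 SD, cut at about 21% in these data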;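 also: 0% = DMSO only wells and 100% = clavulanate BLA inhibitor control wells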
NOD2-RIPK2 inh – inhibitors of human NOD2-RIPK2 interaction. inhibition, % at 4.98 µM. AID 624267. CHO BLA complementation NOD2-RIPK2, CCF4 ratio. O43353. actives 0.38% (n = 360,000); in the data active = inhibition above about 21%;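 also: 0% = vehicle only and 100% = reference blocker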
NTR1 agonist – activates human neurotensin receptor 1 | NTR1-U2OS beta-arrestin-GFP spot imaging, agonist mode | activation, % at 20 µM | actives 0.17% (n = 330,000);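 active = activation at or above 40% of the spot to cytoplasm intensity ratio, with at least 20 cells analyzed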;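 also: 0% = DMSO without peptide and 100% = 100 nM NTR1 peptide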
ABHD5 PLIN5 PPI – ABHD5-PLIN5 protein interaction inhibition; Q00G26+Q8WTS1; Split G. princeps luciferase complementation, luminescence, 4 h; inhibition, % at 4 µM; actives 0.78% (n = 360,000); AID 602281;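 active = inhibition above the mean inhibition across every tested compound plus 3 SD, cut at about 22% in these data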;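 also: 0% = DMSO only wells and the 100% control is not disclosed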
Beta2AR agonist – agonists of human beta-2 adrenergic receptor inducing internalization | Am2.2-beta2AR cells, FAP receptor internalization, flow cytometry | P07550 | response, % (concentration not given with the values) | actives 0.43% (n = 340,000);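 active = response above a set limit, near 3 SD of response in nonfluorescent compounds, cut at about 42% in these data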
Target sequence (P07550 whole entry, looked up): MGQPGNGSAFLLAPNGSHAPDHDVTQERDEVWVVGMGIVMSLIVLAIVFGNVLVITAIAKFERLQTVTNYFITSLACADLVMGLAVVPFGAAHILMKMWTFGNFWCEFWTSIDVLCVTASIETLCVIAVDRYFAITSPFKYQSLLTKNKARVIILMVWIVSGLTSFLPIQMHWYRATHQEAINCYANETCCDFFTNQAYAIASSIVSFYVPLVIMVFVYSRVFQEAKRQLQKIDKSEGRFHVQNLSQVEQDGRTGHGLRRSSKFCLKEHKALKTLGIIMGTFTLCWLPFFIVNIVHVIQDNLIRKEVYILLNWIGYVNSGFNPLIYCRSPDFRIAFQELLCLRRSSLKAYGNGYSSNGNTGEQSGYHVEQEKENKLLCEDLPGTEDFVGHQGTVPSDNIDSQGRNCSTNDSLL
TLR4-MyD88 conf – TLR4-MyD88 interaction inhibition confirmed | shares compounds with TLR4 MyD88 comp | HeLa CL3-4 BLA complementation, CCF4 FRET ratio | inhibition, % at 8.4 µM | actives 50% (n = 350) | AID 941;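 active = mean inhibition across three repeat runs above about 25% carried over from the earlier screen, limit read from the data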;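 also: plate controls were DMSO only for no effect and clavulanic acid blocking BLA at full dose for full effect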
BLA inhibitor ct – inhibits beta-lactamase activity, counter-screen to TLR4-MyD88 binding inhibitors. shares compounds with TLR4 MyD88 comp. inhibition, % at 8.4 µM. actives 63% (n = 350). HeLa BLA reporter, CCF4 FRET ratio;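 active = mean inhibition over three repeats above about 26% taken from the earlier screen, limit read from the data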;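 also: HeLa cells stably expressing beta-lactamase reporter as counterscreen for TLR4-MyD88 inhibitors; 0% = DMSO and 100% = clavulanic acid full inhibition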
TLR9-MyD88 cf – confirmation of human TLR9-MyD88 binding inhibitors. shares compounds with TLR9-MyD88 inh. CHO TLR9/MyD88 BLA complementation, CCF4 FRET ratio. inhibition, % at 4.98 µM. actives 51% (n = 680). AID 540250;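 active = mean inhibition across three repeats above about 21% taken from the earlier screen, limit read from the data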;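 also: blue over green emission ratio reports constitutive TLR9 MyD88 association via BLA complementation; 0% = DMSO vehicle wells and 100% = clavulanate BLA inhibitor wells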
BLA counter-1 – beta-lactamase reporter inhibition, counter-screen artifact. shares compounds with TLR9-MyD88 inh. CHO-BLA cells, CCF4 FRET ratio, BLA reporter. inhibition, % at 4.98 µM. actives 7% (n = 680). AID 540251;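 active = mean inhibition above a 50% cutoff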;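 also: counterscreen of TLR9-MyD88 hits on CMV-driven BLA in CHO-K1 cells; 0% = DMSO alone and 100% = clavulanate blocking BLA; higher means less blue over green ratio so more BLA blockade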
TLR9 CHO cytotox – CHO cell toxicity counter-screen for TLR9-MyD88 inhibitors; shares compounds with TLR9-MyD88 inh; TLR9-MyD88 CHO cells cytotoxicity, luminescence; inhibition, % at 4.98 µM; actives 39% (n = 680); AID 588336; in the data active = inhibition above about 11%
ABHD5-PLIN5 conf – ABHD5-PLIN5 interaction inhibition, confirmed; shares compounds with ABHD5 PLIN5 PPI; biochemical ABHD5-PLIN5 interaction, luminescence; inhibition, % at 4 µM; actives 67% (n = 2,200); AID 651612; in the data active = inhibition above about 23%;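 also: 0% = DMSO vehicle wells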
HNF4 split-luc – counter-screen for ABHD5-PLIN5 inhibitors: HNF4 split-luciferase; AID 651674; shares compounds with ABHD5 PLIN5 PPI; inhibition, % at 4 µM; HNF4 dimerization, luminescence, biochemical; actives 77% (n = 2,200);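 active = mean inhibition across replicate wells exceeding the computed hit threshold, cut at about 13% in these data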;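 also: light from luciferase halves that rejoin when HNF4 fusion proteins dimerize; 0% = DMSO only wells and the 100% control is not given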
NOD2 RIPK2 conf – NOD2-RIPK2 interaction inhibition confirmed | CHO cells, NOD2-RIPK2 BLA complementation, CCF4 FRET | inhibition, % at 4.98 µM | shares compounds with NOD2-RIPK2 inh | actives 70% (n = 1,200) | AID 624370;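 active = mean inhibition across replicates above a set limit taken from the earlier primary screen, cut at about 21% in these data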;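 also: 0% = DMSO-only wells and the high end = clavulanate BLA-blocked wells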
BLA counter-2 – NOD2-RIPK2 counterscreen BLA reporter activity | shares compounds with NOD2-RIPK2 inh | CHO BLA reporter, CCF4 FRET ratio | inhibition, % at 4.98 µM | actives 57% (n = 1,200) | AID 624371;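 active = mean inhibition above the low-control mean inhibition plus three low-control SD, cut at about 11% in these data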;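 also: 0% = DMSO only wells and 100% = clavulanate high control wells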
Active calls of the source: *. Sampled rows, rich in hits. Any-hit rate of the full collection: about 1.5%.

c1ccc(CN2CCC(CNc3ncnc4ccccc34)C2)cc1 (centres undefined) was read as TLR9-MyD88 inh 1, NOD2-RIPK2 inh -8, ABHD5 PLIN5 PPI 0 and Beta2AR agonist -18.
Screening Cc1nc(N2N=C3/C(=C/c4ccc(F)cc4)CCCC3C2c2ccc(F)cc2)sc1C(=O)N(C)C (centres undefined) returned TLR4 MyD88 comp 41*, TLR9-MyD88 inh 21, NOD2-RIPK2 inh 42*, NTR1 agonist 16, ABHD5 PLIN5 PPI 1, Beta2AR agonist 4, TLR4-MyD88 conf 37*, BLA inhibitor ct 65*, NOD2 RIPK2 conf 57* and BLA counter-2 65*.
Screening CC(=O)Nc1ccc(Nc2cc(C)nc3c(-c4ccccc4)c(C)nn23)cc1 returned TLR4 MyD88 comp -12, TLR9-MyD88 inh 4, NOD2-RIPK2 inh 0, NTR1 agonist 17, ABHD5 PLIN5 PPI 2 and Beta2AR agonist -7.
For Cc1ccccc1S(=O)(=O)NC(=O)C1(C)CCN1C(=O)CCc1ccc(Cl)cc1Cl (centres undefined) the results were NOD2-RIPK2 inh 3 and ABHD5 PLIN5 PPI -3.
Screening CCCCn1nnnc1C(c1ccccc1)N1CCN(C(=O)c2ccco2)CC1 (centres undefined) returned NOD2-RIPK2 inh 2 and ABHD5 PLIN5 PPI -2.
Screening CNC(=O)COC(=O)c1ccccc1C(=O)c1ccc(Cl)c([N+](=O)[O-])c1 returned TLR4 MyD88 comp 32*, TLR9-MyD88 inh 25*, NOD2-RIPK2 inh 24*, ABHD5 PLIN5 PPI 2, Beta2AR agonist 16, TLR4-MyD88 conf 22, BLA inhibitor ct 5, TLR9-MyD88 cf 23*, BLA counter-1 19, TLR9 CHO cytotox 8, NOD2 RIPK2 conf 53* and BLA counter-2 7.
O=C(NC1CCCC1)C(c1ccccc1)n1c(CSCCOc2ccccc2)nc2ccccc21 (centres undefined) was read as NOD2-RIPK2 inh 3 and ABHD5 PLIN5 PPI -4.
COc1ccc(-c2cc(N)n(S(=O)(=O)c3c(F)c(F)c(F)c(F)c3F)n2)cc1OC was read as TLR4 MyD88 comp 27*, TLR9-MyD88 inh 18, NOD2-RIPK2 inh 59*, NTR1 agonist -2, ABHD5 PLIN5 PPI 30*, Beta2AR agonist -239, TLR4-MyD88 conf 17, BLA inhibitor ct -11, ABHD5-PLIN5 conf 50*, HNF4 split-luc 6, NOD2 RIPK2 conf 86* and BLA counter-2 18*.
`CCOC(=O)CS(=O)(=O)c1nc(-c2ccccc2)cc(C(F)(F)F)n1` gave TLR4 MyD88 comp 25*, TLR9-MyD88 inh 30*, NOD2-RIPK2 inh 85*, NTR1 agonist 2, ABHD5 PLIN5 PPI 67*, Beta2AR agonist 109*, TLR4-MyD88 conf 17, BLA inhibitor ct -18, TLR9-MyD88 cf 30*, BLA counter-1 7, TLR9 CHO cytotox 100*, ABHD5-PLIN5 conf 76*, HNF4 split-luc 107*, NOD2 RIPK2 conf 85* and BLA counter-2 27*.
Screening COC(=O)C1=CN(c2ccc(OC)cc2OC)C(N)=C(C#N)C1c1ccccc1F (centres undefined) returned NOD2-RIPK2 inh -3 and ABHD5 PLIN5 PPI 2.
Screening CCCCNC(=O)CN1C(=O)c2cccc(N)c2C1=O returned TLR4 MyD88 comp 38*, TLR9-MyD88 inh 38*, NOD2-RIPK2 inh 45*, ABHD5 PLIN5 PPI 0, Beta2AR agonist -3, TLR4-MyD88 conf 27*, BLA inhibitor ct 48*, TLR9-MyD88 cf 17, BLA counter-1 20, TLR9 CHO cytotox -2, NOD2 RIPK2 conf 45* and BLA counter-2 48*.
Screening CC(C)(C)c1cc(NC(=O)C2(C)CCN2C(=O)c2ccccc2CCc2ccccc2)no1 (centres undefined) returned NOD2-RIPK2 inh 2 and ABHD5 PLIN5 PPI 1.
`CN(C)c1ccc(/C=C/c2nc3ccccc3s2)cc1` gave TLR4 MyD88 comp 45*, TLR9-MyD88 inh 30*, NOD2-RIPK2 inh 22*, NTR1 agonist -2, ABHD5 PLIN5 PPI 5, Beta2AR agonist -23, TLR4-MyD88 conf 44*, BLA inhibitor ct 68*, TLR9-MyD88 cf 46*, BLA counter-1 59*, TLR9 CHO cytotox 26*, NOD2 RIPK2 conf 57* and BLA counter-2 70*.
CC1CCCCC1NC(=O)CN1C(=O)c2cccc(N)c2C1=O (centres undefined) was read as TLR4 MyD88 comp 33*, TLR9-MyD88 inh 38*, NOD2-RIPK2 inh 47*, ABHD5 PLIN5 PPI -1, Beta2AR agonist 4, TLR4-MyD88 conf 33*, BLA inhibitor ct 52*, TLR9-MyD88 cf 18, BLA counter-1 25, TLR9 CHO cytotox 0, NOD2 RIPK2 conf 42* and BLA counter-2 48*.
Screening Cc1cccc(C)c1-n1c(C)cc(/C=N\Nc2ccc([N+](=O)[O-])cn2)c1C returned TLR4 MyD88 comp 29*, TLR9-MyD88 inh 44*, NOD2-RIPK2 inh 30*, NTR1 agonist -1, ABHD5 PLIN5 PPI -2, Beta2AR agonist -3, TLR4-MyD88 conf 35*, BLA inhibitor ct 64*, TLR9-MyD88 cf 31*, BLA counter-1 27, TLR9 CHO cytotox 0, NOD2 RIPK2 conf 61* and BLA counter-2 62*.
